We go through 58 compounds from ChEMBL document CHEMBL1201862, “PubChem BioAssay data set” (2004).

Among all 400,000 compounds or so, about 2,100 (0.53%) were called active. Inconclusive results (about 14%) are left out. No rule for the calls is given here. This excerpt belongs to a sample that is enriched for actives.

Ataxin-2 (Homo sapiens), sequence (Q99700 whole entry): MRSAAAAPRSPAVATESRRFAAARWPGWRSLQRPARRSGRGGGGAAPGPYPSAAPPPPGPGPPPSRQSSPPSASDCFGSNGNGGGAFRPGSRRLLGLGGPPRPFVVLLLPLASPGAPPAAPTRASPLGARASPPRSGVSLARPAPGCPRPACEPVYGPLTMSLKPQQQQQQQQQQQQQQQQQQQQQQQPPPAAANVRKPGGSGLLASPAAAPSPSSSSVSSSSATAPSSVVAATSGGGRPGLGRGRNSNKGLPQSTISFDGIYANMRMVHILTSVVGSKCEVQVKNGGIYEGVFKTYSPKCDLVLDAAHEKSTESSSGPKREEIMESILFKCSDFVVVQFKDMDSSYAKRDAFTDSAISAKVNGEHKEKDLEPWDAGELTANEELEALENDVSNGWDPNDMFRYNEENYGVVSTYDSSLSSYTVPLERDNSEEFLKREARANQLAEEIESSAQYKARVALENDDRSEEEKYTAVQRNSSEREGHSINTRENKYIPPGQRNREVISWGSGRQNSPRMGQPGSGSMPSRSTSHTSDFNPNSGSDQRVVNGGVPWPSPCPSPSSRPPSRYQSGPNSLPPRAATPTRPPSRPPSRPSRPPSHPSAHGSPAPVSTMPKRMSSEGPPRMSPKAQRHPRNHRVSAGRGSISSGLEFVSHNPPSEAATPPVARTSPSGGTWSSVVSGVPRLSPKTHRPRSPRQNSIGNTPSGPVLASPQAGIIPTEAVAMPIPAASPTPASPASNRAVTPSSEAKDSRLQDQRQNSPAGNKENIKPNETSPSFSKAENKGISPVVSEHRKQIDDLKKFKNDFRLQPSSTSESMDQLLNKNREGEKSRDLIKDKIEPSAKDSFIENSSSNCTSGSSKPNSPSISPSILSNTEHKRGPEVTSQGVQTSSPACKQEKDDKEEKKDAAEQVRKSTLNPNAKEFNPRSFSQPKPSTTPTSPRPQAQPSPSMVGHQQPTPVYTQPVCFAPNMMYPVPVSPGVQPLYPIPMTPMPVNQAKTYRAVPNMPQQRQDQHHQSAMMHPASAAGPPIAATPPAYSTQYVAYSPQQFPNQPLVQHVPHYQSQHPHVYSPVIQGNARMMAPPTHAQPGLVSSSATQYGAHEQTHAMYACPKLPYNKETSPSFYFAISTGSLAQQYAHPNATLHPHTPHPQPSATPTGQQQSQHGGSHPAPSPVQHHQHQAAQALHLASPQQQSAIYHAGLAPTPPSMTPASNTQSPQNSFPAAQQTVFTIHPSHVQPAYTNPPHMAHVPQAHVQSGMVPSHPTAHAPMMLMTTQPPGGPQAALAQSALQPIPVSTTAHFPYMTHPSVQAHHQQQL

This assay concerns the target Ataxin-2 (Homo sapiens) (UniProt Q99700). The experiment in a line: qHTS for Inhibitors of ATXN expression. Format: functional.
With `COc1ccc(C2c3[nH]c4ccccc4c3CCN2CCCn2cccn2)c(C)c1C` (stereo not drawn), the Potency entry was “inactive”.

For `COC(=O)c1c(NC(=O)c2ccc(S(=O)(=O)N(C)C3CCCCC3)cc2)sc2c1CCN(C)C2`, the Potency entry was “inactive”.

With `Cc1ccc(C(=O)N/C(=C/c2ccc(-c3ccc([N+](=O)[O-])cc3)o2)C(=O)NCCCN(C)C)cc1`, the Potency entry is “inactive”.

`Cc1onc(C(=O)NC2CCCCC2)c1[N+](=O)[O-]`: the Potency result was “inactive”.

In the case of `COC(=O)CSc1nc(N)c2c3c(sc2n1)C(c1ccccc1)SC(c1ccccc1)C3` (stereo not drawn), the Potency was 35.5 µM (active).

As to `O=C(COC(=O)c1ccc2ccccc2c1)NCCCc1ccccc1`, the Potency result was “inactive”.

In the case of `N#Cc1cc2cc3ccccc3nc2n2c(=O)c3ccccc3nc12`, the Potency result was “inactive”.

Regarding `Nc1ccc(Br)c2cccnc12`, the Potency result was “inactive”.

With `Nc1c(C(=O)NCCN2CCOCC2)c2nc3ccccc3nc2n1-c1ccccc1`, the Potency result is “inactive”.

Regarding `O=C1[C@H]2C(c3ccccc3)=NN(c3ccccc3)[C@H]2C(=O)N1c1ccccc1`, the Potency result is “inactive”.

On to `Cn1cc(/C=C/c2cc[n+](C)cc2)c2cc(F)ccc21`, for which the Potency entry was “inactive”.

Consider `Cc1ccc(O)c(-c2n[nH]c3c2C(c2ccccc2F)N(Cc2ccco2)C3=O)c1` (stereo not drawn), for which the Potency was 39.8 µM (active).

On to `Cc1cc(C)c2c(N)c3cccc(C)c3nc2n1`, for which the Potency entry is “inactive”.

Take `Cn1c(=O)c2c(nc(Oc3cccc(Br)c3)n2C)n(C)c1=O`: the Potency entry was “inactive”.

Consider `C/C(=N/NC(=O)c1sc(NS(=O)(=O)c2ccc(C)cc2)nc1C)c1sc(N)nc1C`, for which the Potency entry is “inactive”.

With `O=C(Nc1ccc2nc(-c3ccco3)c(-c3ccco3)nc2c1)N1CCCCCC1`, the Potency entry is “inactive”.

Consider `O=[N+]([O-])c1ccc(-c2ccc(/C=N/Nc3nc(N4CCCCC4)nc(N4CCCCC4)n3)o2)cc1`, for which the Potency entry was “inactive”.

For `O=C(N/C(=C/c1ccccc1Cl)C(=O)N1CCCC1)c1ccccc1`, the Potency entry is “inactive”.

Regarding `CCCN(CC(=O)Nc1ccccc1C)C(=O)c1ccc(N2CCCC2=O)cc1`, the Potency entry was “inactive”.

For the compound `O=C(Cc1ccccc1)NCc1nnc(S)n1-c1ccc(Br)cc1`, the Potency entry is “inactive”.

Regarding `O=C(c1cnn(-c2ccccc2)c1)c1ccccc1O`, the Potency entry is “inactive”.

On to `Cc1ccc(-c2nc(C[S+]([O-])CC(=O)NCCN3CCCCCC3)c(C)o2)cc1` (stereo not drawn), for which the Potency result is “inactive”.

`COCc1cc(C)nc2oc(C(=O)c3ccccc3)c(N)c12`: the Potency result is “inactive”.

Take `CC[C@H](C)/C=C/C1=CC2=C(Cl)C(=O)[C@@]3(C)OC(=O)C(C(=O)[C@H](C)[C@@H](C)O)=C3C2=CO1`: the Potency is 11.9 µM (active).

On to `CCS(=O)(=O)Nc1cc2c3c(c1)CCC(=O)N3CCC2`, for which the Potency entry is “inactive”.

Turning to `NC(=O)CC(NC(=O)c1ccc(Br)cc1)c1ccc(NCc2ccc(F)cc2)c([N+](=O)[O-])c1` (stereo not drawn), the Potency is 39.8 µM (active).

On to `Nc1ccccc1SC(C[N+](=O)[O-])c1ccccc1` (stereo not drawn), for which the Potency is 39.8 µM (active).

Consider `Cc1cc(O)nc2c1c(-c1ccccc1)nn2C`, for which the Potency entry was “inactive”.

Turning to `COc1ccc(C(=O)/C=C/c2cn(CC(O)CN3CCc4ccccc43)c3ccccc23)cc1` (stereo not drawn), the Potency result was “inactive”.

As for `CCN1C(=O)/C(=C2/Sc3ccccc3N2CC)S/C1=N\c1nc[nH]n1`, the Potency entry is “inactive”.

Turning to `COc1ccc(-n2nc3c(N4CCCC(C(=O)NCCc5ccccc5C)C4)nnc(C)c3c2C)cc1` (stereo not drawn), the Potency is 20 µM (active).

In the case of `O=CN/C=C/c1cc(O)ccc1O`, the Potency is 35.5 µM (active).

`COc1cc(-c2cnc3c(NC(C)=O)cc(-c4ccc(N5CCN(C)CC5)cc4)cn23)cc(OC)c1OC`: the Potency was 39.8 µM (active).

With `CCN1C(=O)/C(=C/C2=Cc3ccccc3OC2C)SC1=S` (stereo not drawn), the Potency entry was “inactive”.

Take `N=c1n(CC(=O)c2ccc(Br)cc2)c2ccccc2n1Cc1ccccc1`: the Potency is 31.6 µM (active).

Take `C/C(=N\NC(=O)CN1CCN(c2ccc(F)cc2)CC1)c1ccco1`: the Potency entry is “inactive”.

For `O=C(O)c1cc(-c2ccc(/C=C3\NC(=O)N(c4ccc(Cl)cc4)C3=O)o2)ccc1Cl`, the Potency entry is “inactive”.

As for `C#CCOCCOCCOCCNc1nc(N2CCN(C(=O)CCCCCCCCCCNC(=O)[C@H](CCCCN)n3cc(C)nn3)CC2)nc(N2CCN(C(=O)CCCCCCCCCCNC(=O)[C@H](CO)n3cc(CCCSC)nn3)CC2)n1`, the Potency was 31.6 µM (active).

With `COC(=O)c1c(-c2ccc(N(C)C)cc2)sc2ccc(OC)cc12`, the Potency entry is “inactive”.

Consider `CCCCCCN1C[C@H](n2cc(COC(=O)c3ccccc3)nn2)[C@@H](O)C[C@@H]1c1ccc(Cl)cc1`, for which the Potency is 31.6 µM (active).

Consider `CCOC(=O)c1c(NC(=O)C(NCCN(C)C)c2ccccc2)sc2c1CCCC2` (stereo not drawn), for which the Potency is 39.8 µM (active).

For `COc1ccc(Oc2ccc(/C=C/C(=O)c3cccc(OC)c3)cc2[N+](=O)[O-])cc1`, the Potency is 39.8 µM (active).

On to `N#CC1=CN(Cc2ccccc2)C=C(/C=N/Nc2ccccc2)C1`, for which the Potency entry was “inactive”.

`O=C1/C(=C/c2ccco2)Oc2c1ccc(O)c2CN1CCCCC1`: the Potency entry is “inactive”.

For `CCCCc1cc(-c2nnc(S)o2)c2ccccc2n1`, the Potency result is “inactive”.

Turning to `COc1ccc(Br)cc1CN(C)CC(=O)NCc1ccc(F)cc1`, the Potency result is “inactive”.

Consider `COCC(C)OC(=O)c1c(N)n(CCCN2CCOCC2)c2nc3ccccc3nc12` (stereo not drawn), for which the Potency result was “inactive”.

Take `Cc1ccc(N(CCC#N)C(=O)CCl)cc1C`: the Potency was 35.5 µM (active).

As to `CC1CN(C(=O)c2cc3c(=O)n4ccccc4nc3n2C)CC(C)O1` (stereo not drawn), the Potency result was “inactive”.

With `O=C(c1ccc(Cl)cc1)n1cnc2ccccc21`, the Potency entry was “inactive”.

Consider `CC(C)(C)c1ccc(C(=O)N2CCC(=O)N([C@H](COCc3ccccc3)Cc3ccccc3)CC2)cc1`, for which the Potency is 35.5 µM (active).

For `CCC(C(=O)NCCc1ccccc1)c1ccccc1` (stereo not drawn), the Potency result was “inactive”.

On to `CCOC(=O)c1cc2c(=O)n3ccccc3nc2n(Cc2ccco2)/c1=N\C(=O)c1cccc(F)c1`, for which the Potency result is “inactive”.

Turning to `CC1=CC2=NC(=O)/C(=C/c3coc4ccc(Cl)cc4c3=O)C(=N)N2O1`, the Potency result is “inactive”.

With `CCOC(=O)c1c(NC(=O)COc2ccccc2OCC)sc2c1CC(C)(C)NC2(C)C`, the Potency is 39.8 µM (active).

Take `CC(Sc1nc[nH]n1)C(=O)Nc1cc(C(F)(F)F)ccc1Cl` (stereo not drawn): the Potency result is “inactive”.

`CCOC(=O)c1cc2c(=O)n3ccccc3nc2n(C(C)C)/c1=N/C(=O)c1ccco1`: the Potency entry is “inactive”.

With `COc1ccc(-c2n[nH]c(S)n2)cc1OC`, the Potency entry is “inactive”.
